Compounds with a hit are over-represented: about 7.4% of the library has one in this group of screens.
FLuc counter: firefly luciferase modulation, counter-screen for miR-21 project; Potency, µM (doses to about 57.5 µM), most hits filed as inhibitors; P08659; purified FLuc, Km substrates, luminescence inhibition; 6.9% of 360,000 active; AID 588342; also: nearly all actives have a fitted effect of over 55% in size
Target sequence (P08659 whole entry, looked up): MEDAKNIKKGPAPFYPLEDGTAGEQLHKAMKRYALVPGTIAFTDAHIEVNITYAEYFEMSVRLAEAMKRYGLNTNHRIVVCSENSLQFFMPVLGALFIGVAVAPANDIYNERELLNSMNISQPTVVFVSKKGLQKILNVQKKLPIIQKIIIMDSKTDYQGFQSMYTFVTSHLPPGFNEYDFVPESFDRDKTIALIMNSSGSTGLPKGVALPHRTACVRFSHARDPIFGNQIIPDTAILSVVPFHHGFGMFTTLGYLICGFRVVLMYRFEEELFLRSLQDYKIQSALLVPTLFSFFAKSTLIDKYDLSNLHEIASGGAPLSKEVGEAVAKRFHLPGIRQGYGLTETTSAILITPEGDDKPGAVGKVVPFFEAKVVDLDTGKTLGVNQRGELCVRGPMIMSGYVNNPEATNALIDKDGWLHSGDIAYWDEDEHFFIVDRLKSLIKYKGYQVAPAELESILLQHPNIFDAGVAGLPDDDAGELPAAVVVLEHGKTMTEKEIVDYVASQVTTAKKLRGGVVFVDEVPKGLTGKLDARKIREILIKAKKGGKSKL
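Purified P. pyralis luciferase, 10 nM final, with Km-level 10 uM D-luciferin and 10 uM ATP in 50 mM Tris acetate pH 7.5, 10 mM Mg acetate, 0.01% Tween-20, 0.05% BSA; 6-point qHTS titration about 60 µM downward; luminescence read.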
SMN2 splice enh: increases expression of the SMN2 splice variant; AID 1458; 2.8% of 210,000 active; HEK293 SMN2-luciferase splicing reporter, luminescence, 30-36 h; Potency, µM (series often up to 46.1 µM), hits mostly activators; also: nearly all actives have a fitted effect of over 55% in size
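HEK293 cells carry an SMN2 […]–luciferase reporter in which exon 7 inclusion puts luciferase in frame. Cells were plated 10-12 h before compound addition, then incubated 30-36 h at 37C. ONE-Glo luminescence was read; sodium butyrate at 4.5 mM final served as control.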
NPC1 prom act: activators of NPC1 promoter; Huh7 NPC1 promoter luciferase reporter, 24 h; Potency, µM (titrated, usually from 9.22 µM), actives largely listed as activators; 2.4% of 320,000 active; AID 485313; also: nearly all actives have a fitted effect of over 60% in size
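Compounds in DMSO were transferred onto Huh7 NPC1-luciferase reporter cells pre-incubated 2 h; after 24 h at 37 °C, Amplite reagent was dispensed and luminescence recorded 10 min later.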
ELG1 genotoxic: induces genotoxicity in HEK293T cells with luciferase-tagged ELG1; HEK293T ELG1-luciferase reporter, luminescence, 16 h; Potency, µM (titrated, usually from 46 µM), usual class: activators; 1.3% of 330,000 active; also: nearly all actives have a fitted effect of over 60% in size
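Cells (2,000/well) expressing the ELG1-luciferase fusion are dosed by pin tool and kept 16 hr at 37 °C, 5% CO2. Signal comes from ONE-Glo luciferase reagent after 30 min at room temperature.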
Rab9 prom act: Rab9 promoter activation. Huh7 Rab9 promoter-luciferase reporter, luminescence, 24 h. Potency, µM (highest dose often 9.22 µM), hits mostly activators. 2.8% of 320,000 active; also: nearly all actives have a fitted effect of over 60% in size
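Cells were plated at 1500 per well in reduced-serum medium with 10% FBS and left 2 h. Compound in DMSO was then added for 24 h at 37 °C. Reporter signal was read by luminescence after 10 min with luciferase detection reagent.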
Numbers stand for hits; i = inactive; ? = inconclusive; nt = no result given; [ ] = another dose, or the depositor's remark. Calls follow the shape of the dose curve; as a rule, active = well fitted curve in the direction sought with a large enough effect; inconclusive = small, poorly fitted or top-dose-only effect, or another doubt; inactive = no such curve, though single readings can be large; an effect the other way counts as inactive or inconclusive.

SMILES	FLuc counter	SMN2 splice enh	NPC1 prom act	ELG1 genotoxic	Rab9 prom act
COc1ccc2nc(C)cc(C(=O)O)c2c1	i	i	i	i	i
O=C(CCc1nc2ccccc2s1)OCC(=O)c1ccccc1	19µM	i	i	i	i
COc1cc(/C=C2\SC(c3ccccc3)=NC2=O)cc(Cl)c1O	11µM	i	i	i	i
O=C(c1ccccc1)c1ccc2c(c1)OCCCO2	8.5µM	nt	1.8µM	?	1.4µM
COC(=O)c1ccc(COC(=O)c2cccnc2Cl)cc1	?	nt	i	?	i
COCCn1c(C)cc(C(=O)COC(=O)c2n[nH]c3ccccc23)c1C	0.43µM	i	0.4µM	0.23µM	0.22µM
O=C(Nc1ccc(N2CCCCC2)c(Cl)c1)c1ccc(N2CCOCC2)c([N+](=O)[O-])c1	?	i	i	i	i
Cc1ccc(C(=O)Nc2ccc(Cl)cc2C(F)(F)F)c(Cl)c1	11µM	?	i	i	?
CCCCCOc1ccc(NC(=O)Cc2csc(C)n2)cc1	i	i	nt	nt	nt
O=C(Nc1nc(-c2cccs2)cs1)c1ccco1	8.5µM	13µM	4µM	10µM	3.2µM
CCNC(=S)N/N=C/c1ccc(C(=O)O)cc1	i	i	i	i	i
COCCNS(=O)(=O)c1ccc(-c2ccc(Cl)cc2)cc1	i	nt	i	i	i
Cc1c(N=C2C=CC(=O)c3ccccc32)c(=O)n(-c2ccccc2)n1C	?	i	i	i	i
Cc1ccc(-c2cc(C(=O)NCc3ccccn3)no2)cc1	17µM	28µM	?	13µM	?
O=c1[nH]c(N/N=C\c2ccc3c(c2)OCO3)nc2ccccc12	3.8µM	8.9µM	0.79µM	?	0.56µM
O=C(CCN1CCc2ccccc21)c1ccc2c(c1)OCCO2	8.5µM	i	?	i	?
O=C(CCCOc1ccc(Br)cc1)NNC(=O)c1ccncc1	i	nt	i	i	i
CCc1ccc(C(=O)NNC(=S)Nc2ccc(S(N)(=O)=O)cc2)s1	17µM	nt	i	i	i
N#C/C(=C\c1ccc(F)cc1)C(=O)NCC1CCCO1 (stereo not drawn)	i	i	nt	nt	nt
COCCNc1ncnc2c1cnn2-c1cc(Cl)ccc1C	i	nt	nt	nt	nt
CC(=O)c1ccc(N/C=C\C(=O)c2ccc(C)cc2)cc1	1.9µM	16µM	2.5µM	8.2µM	4µM
Cc1nc2cc(-c3ccccc3)[nH]n2c(=O)c1C	13µM	nt	i	21µM	?
O=C(O)C[C@H](Nc1ccccc1)C(=O)O	nt	i[9.22 µM]	nt	nt	nt
Cc1ccc(/C=N/NC(=O)c2ccc(Br)o2)s1	?	16µM	?	?	?
COc1ccc(NC(=O)c2cccc(Oc3ccccc3)c2)cn1	19µM	nt	i	i	i
SMILES	FLuc counter	SMN2 splice enh	NPC1 prom act	ELG1 genotoxic	Rab9 prom act
COc1ccc2c(c1)c1c(c(=O)n(-c3ccc(C)cc3)c(=O)n1CC(=O)c1ccc(Cl)cc1)n2C	i	nt	nt	nt	nt
O=C(OCC(=O)N1CCN(c2ccccc2)CC1)c1ccccc1[N+](=O)[O-]	6.7µM	nt	3.5µM	5.2µM	3.2µM
O=C(CSc1n[nH]c(-c2ccncc2)n1)Nc1ccccc1C(F)(F)F	i	nt	i	i	i
Cc1ccccc1-n1sc2cc(F)ccc2c1=O	11µM	i	i	i	i
Cc1cccn2c(=O)c(C(=O)NCCc3ccc(Cl)cc3)cnc12	13µM	nt	nt	nt	nt
C(=Nc1ccc(N2CCOCC2)cc1)c1c[nH]c2ccccc12	?	nt	i	i	i
O=C(N/N=C/c1c(F)cccc1Cl)C1CC1	i	nt	i	i	i
COc1ccc(-n2nnc3c(SCC(=O)NCc4ccco4)ncnc32)cc1	9.53µM	i	i	i	i
CC1=NN(C(N)=S)C(=O)C1N=Nc1ccc(C)c(Br)c1 (stereo not drawn)	1.7µM	nt	1.8µM	5.2µM	1.3µM
CCn1cc(C(=O)N[C@H](C(=O)NCCN2CCOCC2)C(C)C)c(=O)c2cc3c(cc21)OCO3	i	nt	i	i	i
O=[N+]([O-])c1ccc(C(c2sc3nc(-c4ccco4)nn3c2O)N2CCN(c3cccc(Cl)c3)CC2)cc1 (stereo not drawn)	19µM	nt	nt	nt	nt
CC(C)(CO)[C@H](O)C(=O)NCCC(=O)O	nt	i	nt	nt	nt
N#Cc1ccc(NC(=O)Nc2ccc(Cl)cc2)cc1	?	i	i	i	i
Cc1cc(=O)n2[nH]c(-c3ccc(C(C)(C)C)cc3)cc2n1	11µM	i	i	i	i
C[C@@H]1Oc2ccccc2C=C1/C=C/C(=O)O	nt	i	nt	nt	nt
Cc1cccc(Cn2cnc3c(sc4nc(C)cc(C)c43)c2=O)c1	i	nt	i	i	i
C=CCSc1n[nH]c(-c2ccc(OCCC)cc2)n1	11µM	11µM	2.5µM	4.6µM	2µM
COc1cc(CCC(=O)Nc2ccc(C)c(S(=O)(=O)N3CCCCCC3)c2)cc(OC)c1OC	i	nt	i	i	i
CCOC(=O)c1sc2nc3c(cc2c1N)COC(C)(CC)C3 (stereo not drawn)	1.35µM	10µM	0.794µM	?	0.794µM
CCn1nnc(NC(=O)c2ccc(C(C)(C)C)cc2)n1	3.4µM	nt	2.2µM	?	1.3µM
O=C(Nc1ccc(-c2n[nH]c(=S)o2)cc1)c1ccccc1Cl	11µM	nt	i	i	i
CS(=O)(=O)c1ccc(C(O)C(CO)NC(=O)C(Cl)Cl)cc1 (stereo not drawn)	nt	i	nt	nt	nt
C=CCNC(=O)c1ccc(-c2nc(-c3ccc(Cl)c(Cl)c3)cs2)cc1	i	i	i	i	i
Cc1ccc(-c2cc(C(=O)NCc3ccco3)no2)cc1	?	?	2.8µM	?	2.2µM
CC1CCc2sc(C(=O)N3CCC(C(N)=O)CC3)cc2C1 (stereo not drawn)	17µM	nt	0.4µM	?	0.5µM
SMILES	FLuc counter	SMN2 splice enh	NPC1 prom act	ELG1 genotoxic	Rab9 prom act
Cc1cc(/C=N\NC(=O)c2cccs2)c(C)n1-c1ccc2ncccc2c1	1.3µM	?	2.8µM	?	1.8µM
CCOc1ccc(-c2nnc(SCC(=O)Nc3cccc(C#N)c3)o2)cc1	19µM	nt	nt	nt	nt
O=C(CCc1nc2ccccc2[nH]1)Nc1ccc2c(c1)OCCO2	i	i	i	i	i
Cc1ccc(CN(C(=O)Nc2cccc(Cl)c2)c2ccccn2)cc1	i	nt	nt	nt	nt
O=C(/C=C\c1ccco1)Nc1nc(-c2ccccc2)cs1	12µM	?	i	i	?
C[C@]12C[C@H](O)CC(CO)(CO)C1[C@H](O)C[C@@]13CC4[C@@H](CC12)[C@@]4(C)C3 (stereo partly drawn)	nt	i	nt	nt	nt
CC(C)(C)c1ccc(Oc2coc3cc(OCC(=O)O)ccc3c2=O)cc1	2.13µM	nt	i	i	i
